In PubChem BioAssay AID1740 (National Center for Advancing Translational Sciences (NCATS), 2009):
Records with an inconclusive call do not appear. A number with no mark means an inactive call. Activity calls are given as the source filed them. Calls follow the shape of the dose curve; as a rule, active = well fitted activation curve with a large enough effect; inconclusive = small, poorly fitted or top-dose-only effect; inactive = no such curve, though single readings can be large or run the other way.

test: Confirmation Concentration-Response Assay for Enhancers of SMN2 Splice Variant Expression; details: HEK293 SMN2-exon7-luciferase splicing reporter, luminescence, 30-36 h; series mostly up to 22.7 µM; activation: at the top concentration
Source text: NIH Chemical Genomics Center [NCGC] NIH Molecular Libraries Probe Production centers Network [MLPCN] MLPCN Grant: R03 MH084179-01 Assay Submitter (PI): Elliot Androphy NCGC Assay Overview: Spinal muscular atrophy (SMA) is caused by insufficient levels of the survival motor neuron protein SMN. The SMN locus on chromosome 5q13 contains two inverted copies of SMN called SMN1 and SMN2 which are 99% identical at the amino acid level. SMN1 is a fully functional protein and SMN2 skips exon 7 90% of the time. Skipping of exon 7 produces non-functional protein product. 10% of the SMN2 protein includes exon 7 and is fully functional. In the SMA disease state, mutations in the SMN1 locus are the cause of the disease state. Because only 10% of SMN2 is of the fully functional form, it is not sufficient to overcome the deficiency produced by the loss of the SMN1 product. A therapy that either increase the amount of SMN2 product made or to increase the inclusion of exon 7 has been proposed for the treatment of SMA. We have designed an assay to identify small molecules that can increase the amount of functional SMN2 product by appending a luciferase reporter gene after the native SMN2 gene, such that inclusion of exon 7 in the expressed product places the luciferase sequence in frame, thus generating functional luciferase enzyme.
NCGC Assay Protocol Summary: This screen utilizes a luciferase reporter gene assay, combining the promoter with the major portion of the native SMN2 cDNA (exons 1 -7, intron 8 , exon 8 fused to luciferase) stably expressed in HEK293 cells. Compounds that increase luciferase signal presumably enhance expression of the functional SMN2 splice variant. Passaging media contained DMEM w/ glutamax (+phenol red) 10% FCS, 1x pen/strep, 200 ug/ml hygro, 1x sodium pyruvate. Assay media contained DMEM w/ glutamax (-phenol red) 10% FCS, 1x pen strep, 1x pyruvate Sequence, Parameter, Value, Description (1) Cells, 5 uL, 2000 cells/well, 1536 TC treated White solid bottom plate (2) Time, 10-12 hours, 37C 5% CO2 (3) Compound, 23 nl, MLSMR Library (4) Control Compound, 23 nL, Sodium butyrate st 4.5mM (final) conc (5) Time, 30-36 hours, 37C 5% CO2 (6) Reagent, 3 ul, One Glo (TM) from Promega (7) Time, 5-15 minutes, Room temp (8) Detector, Viewlux: luminescent read, 60 second integration, high speed 2x binning Keywords: Spinal muscular atrophy, SMA, SMN2, high throughput screening, MLSMR, MLPCN, NIH Roadmap, qHTS and NCGC

| Structure (SMILES) | activation | Potency |
| --- | --- | --- |
| CCc1ccc2nc(N3CCC(C(=O)N4CCC5(CC4)OCCO5)CC3)sc2c1 | 7.5% |  |
| COc1ccc(CNC(=O)c2ccc(C(C)C)cc2)cc1 |  | 5.01 µM (active) |
| O=C(C1CCN(c2nc3ccc(Br)cc3s2)CC1)N1CCC2(CC1)OCCO2 | -4.36% |  |
| C[C@@H]1O[C@@H](O[C@H]2C[C@@H](O)[C@]3(CO)[C@H]4[C@H](O)C[C@]5(C)[C@@H](C6COC(=O)C6)CC[C@]5(O)[C@@H]4CC[C@]3(O)C2)[C@H](O)[C@H](O)[C@H]1O (some centres undefined) | -43.8% [at 46.1 µM] |  |
